Assay results as given in PubChem BioAssay AID1159580 (chemical genetic matrix, 2015).
Values joined by “and” are separate entries in the source; they are usually repeats but may differ in a detail not shown here. Equal values may be shown once. The whole screen tested about 5,500 compounds, of which about 2,000 (36%) were called active. Roughly 18% stayed inconclusive and do not appear here. Rule as the data show it: active = normalized growth mostly below about 0.91 (no sharp cut-off); inconclusive = no clear call, values can overlap the other calls; inactive = mostly above about 0.92. Some of the results follow.

Assay: chemical genetic growth profiling, strain panel (AID 1159580);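 also: tested at 20 µM; growth read once vehicle control cultures reached saturation at 30 °C; 1 = growth at the plate median or of vehicle wells; lower values mean less growth of the strain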
Settings: S. cerevisiae deletion strains, growth OD

Measured: normalized growth

CC1=C(/C=C/C(C)=C/C=C/C(C)=C\C(=O)O)C(C)(C)CCC1
inactive: locus YAL013W, strain DEP1, hits give low values 0.968 | locus YAL021C, strain ccr4, hits give low values 1.01 | locus YAL026C, strain drs2, hits give low values 0.999 | locus YAL030W, strain snc1, hits give low values 0.977 | locus YAL040C, strain CLN3, hits give low values 1.01 | locus YBL061C, strain skt5, hits give low values 0.984 | locus YBR009C, strain hhf1, hits give low values 1.01 | locus YBR021W, strain FUR4, hits give low values 1.02 | locus YBR023C, strain chs3, hits give low values 0.985 | locus YBR171W, strain sec66, hits give low values 0.964 | locus YBR229C, strain ROT2, hits give low values 1 | locus YBR231C, strain swc5, hits give low values 0.989 | locus YBR279W, strain paf1, hits give low values 0.996 | locus YCL011C, strain gbp2, hits give low values 0.994 | locus YCL016C, strain dcc1, hits give low values 0.999 | locus YCL029C, strain bik1, hits give low values 0.992 | locus YCL061C, strain MRC1 (second series), hits give low values 1 | locus YCL069W, strain vba3, hits give low values 0.986 | locus YCR088W, strain abp1, hits give low values 0.995 | locus YDL005C, strain med2, hits give low values 0.979 | locus YDL035C, strain GPR1, hits give low values 0.95 | locus YDL040C, strain nat1, hits give low values 0.987 | locus YDL074C, strain BRE1, hits give low values 0.856 | locus YDL101C, strain DUN1, hits give low values 1.01 | locus YDL134C, strain PPH21, hits give low values 1 | locus YDL185W, strain tfp1, hits give low values 1 | locus YDL192W, strain arf1, hits give low values 1 | locus YDR001C, strain nth1, hits give low values 0.987 | locus YDR069C, strain doa4, hits give low values 0.967 | locus YDR101C, strain arx1, hits give low values 0.985 | locus YDR137W, strain rgp1, hits give low values 0.937 | locus YDR150W, strain NUM1, hits give low values 1.02 and 1.01 | locus YDR159W, strain sac3, hits give low values 1.01 | locus YDR162C, strain NBP2, hits give low values 0.957 | locus YDR195W, strain ref2 0.972 | locus YDR297W, strain sur2, hits give low values 0.987 | locus YDR318W, strain mcm21, hits give low values 0.97 | locus YDR334W, strain swr1, hits give low values 0.982 | locus YDR335W, strain msn5, hits give low values 0.987 | locus YDR363W, strain ESC2, hits give low values 1.01 | locus YDR388W, hits give low values 1 | locus YDR392W, strain spt3, hits give low values 1.01 | locus YDR502C, strain sam2, hits give low values 0.975 | locus YEL003W, strain gim4, hits give low values 0.989 | locus YEL037C, strain rad23, hits give low values 0.979 | locus YEL061C, strain CIN8 (second series), hits give low values 0.991 | locus YEL061C, strain CIN8, hits give low values 1 | locus YER002W, strain NOP16, hits give low values 1.03 | locus YER015W, strain faa2, hits give low values 0.993 | locus YER016W, strain bim1, hits give low values 1.02 | locus YER110C, hits give low values 1 | locus YER111C, strain swi4, hits give low values 0.954 | locus YER155C, strain BEM2 (second series), hits give low values 1 | locus YER155C, strain BEM2, hits give low values 1.01 | locus YER167W, strain BCK2, hits give low values 0.966 | locus YFR010W, strain ubp6, hits give low values 0.961 | locus YGL078C, strain dbp3, hits give low values 1 | locus YGL086W, strain mad1, hits give low values 0.992 | locus YGL167C, strain pmr1, hits give low values 0.975 | locus YGL173C, strain kem1, hits give low values 0.972 | locus YGL227W, strain vid30, hits give low values 0.974 | locus YGL240W, strain doc1, hits give low values 0.958 | locus YGL248W, strain PDE1, hits give low values 0.995 | locus YGL253W, strain hxk2, hits give low values 0.996 | locus YGR078C, strain PAC10, hits give low values 0.908 and 1.02 | locus YGR135W, strain pre9, hits give low values 0.974 | locus YGR229C, strain SMI1, hits give low values 0.82 and 1.02 | locus YGR252W, strain gcn5, hits give low values 1.02 | locus YHR013C, strain ard1, hits give low values 0.982 | locus YHR027C, strain rpn1, hits give low values 0.997 | locus YHR030C, strain SLT2, hits give low values 1 and 1.02 | locus YHR079C, strain IRE1 (second series), hits give low values 0.988 | locus YHR079C, strain IRE1, hits give low values 1.04 | locus YHR094C, strain hxt1, hits give low values 0.999 | locus YHR129C, strain ARP1, hits give low values 0.996 | locus YHR142W, strain chs7, hits give low values 0.979 | locus YHR200W, strain rpn10, hits give low values 1 | locus YIL066C, strain RNR3, hits give low values 0.984 | locus YIL073C, strain SPO22, hits give low values 0.934 | locus YIL125W, strain kgd1, hits give low values 0.995 | locus YIR030C, strain dcg1, hits give low values 1.01 | locus YJL092W, strain hpr5, hits give low values 0.965 | locus YJL095W, strain BCK1 (second series), hits give low values 0.99 | locus YJL095W, strain BCK1, hits give low values 0.918 and 1.01 | locus YJL115W, strain asf1, hits give low values 0.962 | locus YJL129C, strain trk1, hits give low values 0.956 | locus YJL134W, strain LCB3, hits give low values 1 | locus YJL154C, strain vps35, hits give low values 0.986 | locus YJL164C, strain tpk1, hits give low values 1.01 | locus YJL166W, strain qcr8, hits give low values 0.928 | locus YJL168C, strain set2, hits give low values 0.999 | locus YJL187C, strain SWE1 (second series), hits give low values 0.986 | locus YJL187C, strain SWE1, hits give low values 0.994 | locus YJR043C, strain POL32, hits give low values 0.87 | locus YJR066W, strain TOR1, hits give low values 0.972
